Laboratory results: the supplement of paper PMC13392028

Tested on: PvIESI-1 RRM domain (Plasmodium vivax PVP01_0939900 aa 896-1203, GST fusion)
Test: RBNS R-value (6-mer enrichment in protein-bound RNA vs input library) (ratio); higher = stronger binding preference; the methods of the paper give 50 / 100 / 500 nM protein instead
Description: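 RNA Bind-n-Seq: recombinant GST-tagged IESI-1 RRM domain was incubated at room temperature with a random 40-nt in vitro transcribed RNA library at 250, 500 or 1000 nM protein. Bound RNA was pulled down on glutathione beads and sequenced. R-value is the enrichment of each 6-mer in the bound RNA relative to the input library. Each 6-mer sits inside the random 40-mer context, not as an isolated oligo. Values are replicate 1 only.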

Sequence | RBNS R-value (protein concentration: 250 nM) | RBNS R-value (protein concentration: 500 nM) | RBNS R-value (protein concentration: 1000 nM)
GAUUUU | 2.5 | 2.64 | 2.47
GGUGAU | 1.97 | 2.19 | 2.15
UGAUAG | 3 | 3.35 | 3.29
GAUGAA | 2.73 | 2.89 | 2.83
UGUGAU | 2.53 | 2.8 | 2.72
ACCCGA | 1.44 | 1.74 | 1.74
CAUGAU | 3.57 | 3.87 | 3.8
UGAUUC | 3.85 | 4.13 | 3.89
GAUGAG | 2.33 | 2.49 | 2.4
UGAUUA | 3.86 | 4.25 | 4.11
UGAUAC | 2.41 | 2.83 | 2.87
UUGAUC | 1.91 | 2.12 | 2.1
GAUGUG | 2.3 | 2.53 | 2.31
